Data: PubChem BioAssay (NCI)
The panel holds about 83,000 compounds, 20% with a hit somewhere; the sample as a whole holds those more often.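 Interpretation: 100, growth as untreated; towards 0, rising growth inhibition; 0, no net growth; 0 to -100, cell death. Compounds scoring below 10 were considered active.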 Unmarked numbers belong to inactive results. Calls of active or inactive are those of the source.

Legend:
Assay in all cases: NCI-60 one-dose screen, 48 h (100 = growth as untreated, 0 = no growth, -100 = all killed)
Conditions in all cases: 10 µM unless noted
EKVX NSCLC = test system: EKVX NSCLC
SN12C renal = test system: SN12C renal
UO-31 renal = test system: UO-31 renal
ACHN renal = test system: ACHN renal
A498 renal = test system: A498 renal
CCRF-CEM leukemia = test system: CCRF-CEM leukemia
MOLT-4 leukemia = test system: MOLT-4 leukemia
TK-10 renal = test system: TK-10 renal
CAKI-1 renal = test system: CAKI-1 renal

Compound	growth (EKVX NSCLC)	growth (SN12C renal)	growth (UO-31 renal)	growth (ACHN renal)	growth (A498 renal)	growth (CCRF-CEM leukemia)	growth (MOLT-4 leukemia)	growth (TK-10 renal) [%]	growth (CAKI-1 renal)
Cc1sc2nc(N3CCCCC3)[nH]c(=O)c2c1C	94.3%	99.2%	96%	103%	95%	93.7%	88.8%	–	–
COc1ccc2ncccc2c1Cc1c(OC)ccc2ncccc12	85.4%	89.4%	–	86.1%	60.4%	70.7%	57.9%	89.2	57.6%
COc1cc(NC(C)CCCN)c2nc(C)ccc2c1Oc1ccc(F)cc1 (stereo not given)	75.1%	69.9%	45.4%	84.6%	60.4%	78.2%	63.1%	–	75.9%
O=C(c1ccc(Cl)cc1)c1ccc(Cl)cc1	108%	102%	108%	123%	97.7%	88.6%	106%	–	115%
Nc1nc2c(c(=O)[nH]1)C1(C(=O)Nc3ccccc31)c1c(nc(N)[nH]c1=O)N2	104%	103%	86.7%	105%	108%	105%	90%	–	102%
COc1cc(/C=C2\CN(S(=O)(=O)c3ccc(C)cc3)C/C(=C\c3cc(CN4CCOCC4)c(O)c(OC)c3)C2=O)cc(CN2CCOCC2)c1O	11.6%	-19.3% (active)	-89.3% (active)	-82.4% (active)	36.5%	8.78% (active)	4.35% (active)	–	9.3% (active)
CC[C@@H](C)/C=C(C)/C=C/C(=O)c1c(O)c(-c2ccc(O)cc2)cn(OC2CC(=O)CCC(C)OC(=O)CC2O)c1=O (stereo not given in full)	5.02% (active)	17.5%	-15.5% (active)	0.984% (active)	28.7%	2.11% (active)	6.27% (active)	–	-17.1% (active)
O=C1CSC(c2ccccc2O)N1c1nnc(Cn2ccnc2)o1 (stereo not given)	81.5%	66.1%	32.9%	53.6%	99.5%	34%	48.6%	–	-37.5% (active)
COc1cc(-c2nnc(-c3nc(-c4cc(OC)c(OC)c(OC)c4)n4ccccc34)o2)ccc1N	8.84% (active)	50.4%	38.6%	62.2%	98.8%	43%	64.6%	–	59.3%
CCOC(=O)N1CCC(N=C2CSc3nnc(-c4cc(C(F)(F)F)cc(C(F)(F)F)c4)n3N2)CC1	31.2%	28.5%	–	30.5%	22.4%	6.9% (active)	-2.78% (active)	14.9	55.2%
COc1ccc(CC(=O)Nc2nn3c(-c4cc(C(F)(F)F)cc(C(F)(F)F)c4)nnc3s2)cc1	67.4%	64.7%	74%	81.9%	79.9%	49.9%	65.7%	–	46.2%
CCOC(=O)/C=C1/SC(=Nc2ccc(C#N)cc2)N(Cc2ccco2)C1=O	74%	52.5%	31.6%	-78.6% (active)	–	0.581% (active)	-6.94% (active)	–	–
COc1cccc(N2CCN(CC(=O)N3CCN(c4nnc(-c5ccc(Cl)cc5)c(-c5ccc(Cl)cc5)n4)CC3)CC2)c1	57%	76.7%	–	57.1%	55.4%	43.2%	28.4%	93.8	92.2%
O=C1CNc2cc(Cl)ccc2N1	89.1%	103%	81.6%	98.6%	97.3%	93.3%	87.4%	–	97.8%
CCN(CC)CCCCCCCNc1c2ccc(Cl)cc2nc2ccc(OC)cc12	-6.42% (active)	0.458% (active)	-52% (active)	-39.1% (active)	-92.1% (active)	0.0912% (active)	-11.3% (active)	–	–
O=C(Nc1ccccc1S)c1ccccc1	94.6%	95.2%	91.8%	104%	86.5%	106%	82%	–	–
COc1ccc2nc(-c3ccc(Cl)cc3)cc(-c3nnc(SCC(=O)Nc4ccc(C(C)=O)cc4)n3-c3ccccc3)c2c1	101%	114%	84.4%	108%	–	108%	83%	–	–
CN1CCN(CCCCCN=c2cc3c(=O)n(CCCCCN4CCN(C)CC4)c(=O)c4c(NCCCCCN5CCN(C)CC5)cc5c(O)n(CCCCCN6CCN(C)CC6)c(=O)c2c5c4-3)CC1	-11.4% (active)	5.16% (active)	115%	88.5%	–	13.9%	25.2%	–	102%
CN1C(=O)C(C2=NN(C=O)C(c3ccc(F)cc3)C2)C(=O)N(C)C1=O (stereo not given)	101%	97.3%	96.6%	107%	–	77.4%	93.8%	–	–
O=C(/C=C/c1ccc(C(F)(F)F)cc1)c1ccc(Nc2nc(NCCO)nc(NCCO)n2)cc1	79.5%	65.7%	44.2%	83.7%	82.1%	7.48% (active)	34.5%	–	–
COc1cnc2c(c1)C(=O)c1c-2n(CCCN2CCOCC2)c(=O)c2cc(F)ccc12	17.7%	12.4%	-47.2% (active)	-66.9% (active)	-24% (active)	1.77% (active)	-18.5% (active)	–	–
O=C(O)C1CCN(S(=O)(=O)c2ccc(-c3ccccc3)cc2)CC1	103%	101%	101%	109%	104%	90.1%	107%	–	104%
c1ccc2c(-c3nc4ccccc4[nH]3)cccc2c1	70%	47.3%	60.5%	52.7%	29.1%	22.3%	11.6%	–	61.2%
COc1ccc(N2CCN(CC(=O)N3CCN(c4nnc(-c5ccccc5)c(-c5ccccc5)n4)CC3)CC2)cc1	35.3%	46.8%	–	40.5%	44.1%	32.4%	1.56% (active)	64.7	76.5%
O=C1/C=C/[C@@H](O)[C@@H]2C[C@@H](O)C[C@H]2/C=C/CCC[C@H](CO)O1	36.4%	43.9%	11.2%	19.8%	-30.3% (active)	22.3%	-16.9% (active)	–	17.9%
CC(=O)Nc1c(Cl)cc2c(c1Cl)Cc1cc([N+](=O)[O-])ccc1-2	42.2%	97.1%	86.3%	79.5%	88.8%	57.2%	85%	–	–
Cc1n(Cc2ccc3ccccc3c2)c2ccccc2[n+]1Cc1ccc2ccccc2c1	9.57% (active)	-44.2% (active)	30.7%	25.3%	-11.5% (active)	-45.1% (active)	-54.7% (active)	–	–
O=C(CSc1nnc(-c2cc(-c3ccccc3)nc3ccccc23)o1)c1ccc(Br)cc1	107%	98%	83.1%	107%	102%	105%	104%	–	91.2%
COc1ccccc1-n1c(-c2ccc(O)cc2C)cn2c3c(=O)[nH]c(=O)n(C)c3nc12	98.7%	75%	74.2%	74%	80.2%	106%	81.4%	–	79.4%
c1ccc2nc(Cn3c[n+](Cc4ccc5ccccc5n4)c4ccccc43)ccc2c1	74.7%	22.7%	79.5%	103%	51.1%	34.9%	31.9%	–	–
